This assay deals with VDR:RXRa (NR concentration 270 nM, RXRa partner concentration 90 nM). As to the kind of experiment: PBM binding z-score (relative to random genomic background probes); higher = stronger binding; sequences stand for … in GC…GCGATTGACAGCGTAGAATGAAGG
On the procedure:
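Protein-binding microarray (Agilent 4x180K custom design, double-stranded 60-nt probes: 5' GC cap, 34-nt variable region, 24-nt constant primer region; full probe sequence given). Purified or IVT nuclear receptor:RXRα heterodimers (3:1 NR:RXRα, mostly 270:90 nM) or homodimers were incubated for 1 h in PBS with 2% milk and no ligand, then detected with Alexa488 antibodies. Fluorescence from o1-orientation probes (~5 replicates averaged) was converted to z-scores against 500 random hg19 background probes. Variable regions are seed direct-repeat (DR0–DR5) sites, all their single-nucleotide variants and half-site ablations.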
The sequence TGAATGAGGTTATAAGATCAAGGAACGTTGCAAA showed a PBM binding z-score of 1.1.

Turning to ACTGGCAGGCCAAGGGTCACTCAAGATTAGTCCG, the PBM binding z-score was 2.69.

TCTTGTAGATCAACAGGAGGTTAGGAAAGATCGA had a PBM binding z-score of 0.0401.

In the case of CCGACTGGGGCAAAGGTTACCATTCTCAGTACGA, the PBM binding z-score stood at 1.43.

Regarding GCATATAGGTAATACAATGTGAAAGTCCGATTGT, the PBM binding z-score is -0.0597.

GCATAAAGGTAATACAAGGTGAAAGTCCGATTGT: the PBM binding z-score stood at 1.05.

TTACCAAGGTGAAAGGTCGTTGGTGCACGCCTTG: the PBM binding z-score worked out at 3.5.

ATATGTTGGTTAAGGGTCATTCAGGTTGGTTCGC returned a PBM binding z-score of 5.55.

For the sequence TCTCGGAGGGCACGAAAGGTCAGAGCTCGACATC, the PBM binding z-score was 4.66.

On to TCATGTAGGTAATACAGGTGAAAGTCGGCATCTA, for which the PBM binding z-score came out at 0.207.

As to AGAATGAAGTTATACGTAGATCAGGGAAGAAAGT, the PBM binding z-score is -0.299.

In the case of GCGACTGGGGCATGAGCAGGTTACCATAACTTAA, the PBM binding z-score is -0.262.

In turn, CGAACTAGGTCAGAAGAGGACAGTGAAGGATGAT came in with a PBM binding z-score of 1.69.

The sequence CCGACTGGGGCAAGGTTACCATGACGCACAGCCA had a PBM binding z-score of -0.0991.

With CCTACTGGGCCAAACGTCATTGATTCCAATGCTC, the PBM binding z-score is -0.204.

Sequence CCTAGTTGGTCAGGAGGTCACACTCCGGATATGA had a PBM binding z-score of 3.82.

As to CCTAGTGGGTCAAGGTCACACACGCTATAGGTAC, the PBM binding z-score amounted to 4.64.

The sequence ATCTCTAGGTAAGACTCAGTTCACTGAAGAACGC displayed a PBM binding z-score of 1.74.

In turn, CCTCGGAGGACAACAAGAGGTCAGAGCTGCCAGA yielded a PBM binding z-score of 2.88.

GCGACAGGGGCAAAGCAGGTTACCATAAGGTTGG showed a PBM binding z-score of 0.898.

The sequence TCATATAGGTAATACAGGTGGAAGTCGGCATCTA showed a PBM binding z-score of 1.14.

Turning to GCTAGTTGGTCGGTAAAAGGTCACACACCGGTCG, the PBM binding z-score amounted to 3.89.

On to CCTACTGGGCCAAGAAAGGTCATTGATTCAGTGA, for which the PBM binding z-score was found to be 3.68.

In turn, CCTAGTTCGTCAGGAGGTCACACACCGGATATGA gave a PBM binding z-score of 5.03.

As to TCTGCTAGGTCAGTGGGTCAGCTAACGAGCTGCC, the PBM binding z-score came to 1.5.

In turn, GCATATAGGTAATACAACGTGAAAGTCCGATTGT came in with a PBM binding z-score of -0.316.

In the case of ATCGAAAGGTCTACGAGGTGAGTATACACCGTTT, the PBM binding z-score is 1.6.

CCTGCTGGGCCATCAGGTCATTGATATCAACGTT registered a PBM binding z-score of 1.59.

Take GCGACTGGGGCAAAGCAGCTTACCATAAGGTTGG: the PBM binding z-score is -0.87.

The sequence CCTTACGGGTCACGAGGTTATCGCACGACGAGCG yielded a PBM binding z-score of 5.31.

CGTCCAAAGTCAGCAGGTCAGTGAAAGCGACGTG came in with a PBM binding z-score of 0.372.

For TAGCCTAGGTCAGATCGGGCCAGTACACGCTATA, the PBM binding z-score is 0.906.

With AGAATGAGGTTATTAAGATCAGAGAATTGCGGTC, the PBM binding z-score stood at 2.56.

Sequence GATACAGGGTCAGCTAGAGGCCAGAGTCTGGAAA registered a PBM binding z-score of 3.26.

As for ATCTCTAGGTAAATTTCAGTGAAAGATCGATAGA, the PBM binding z-score was 0.297.

TCATGTAGATCAGCAGGTTAAGAAAGCTGGCCAA: the PBM binding z-score is 0.442.

AATACAGGGTCATCGGAGGCCAGAGTACGCACAG returned a PBM binding z-score of 5.88.

On to AGAATGAGGTTATCAAAGATCAGGGAAACGCTTG, for which the PBM binding z-score was found to be 1.12.

With TCATACAGGTAATACAGGTGAAAGTCGGCATCTA, the PBM binding z-score was determined as 1.24.

In turn, TCATATAGGTAATACACGTGAAAGTCGGCATCTA displayed a PBM binding z-score of 1.01.

These data come from the supplement of paper PMC6555819.
